# Bioassay records as filed in PubChem.
# Most compounds without a hit are left out; they make up all but 1.6% or so of the library.
# eIF4E-4G inh – inhibitors of eIF4E and eIF4G interaction in translation initiation | P63073+Q04637 | TR-FRET eIF4E-eIF4GI(517-606) binding, 2 h | inhibition, % at 21.7 µM | 220,000 compounds, 0.37% hits;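 active means inhibition above about 30%, limit read from the data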;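 further: 0% = full FRET control wells and 100% = background wells lacking eIF4GI fragment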
# Target sequence (P63073 whole entry, looked up, the tested form may be a part): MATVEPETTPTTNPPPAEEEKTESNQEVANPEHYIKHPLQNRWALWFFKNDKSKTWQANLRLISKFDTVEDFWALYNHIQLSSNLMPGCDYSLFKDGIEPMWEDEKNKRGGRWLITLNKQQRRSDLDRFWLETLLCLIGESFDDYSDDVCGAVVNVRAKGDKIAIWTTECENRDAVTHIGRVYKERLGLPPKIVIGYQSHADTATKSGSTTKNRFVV
# Target sequence (Q04637 whole entry, looked up, the tested form may be a part): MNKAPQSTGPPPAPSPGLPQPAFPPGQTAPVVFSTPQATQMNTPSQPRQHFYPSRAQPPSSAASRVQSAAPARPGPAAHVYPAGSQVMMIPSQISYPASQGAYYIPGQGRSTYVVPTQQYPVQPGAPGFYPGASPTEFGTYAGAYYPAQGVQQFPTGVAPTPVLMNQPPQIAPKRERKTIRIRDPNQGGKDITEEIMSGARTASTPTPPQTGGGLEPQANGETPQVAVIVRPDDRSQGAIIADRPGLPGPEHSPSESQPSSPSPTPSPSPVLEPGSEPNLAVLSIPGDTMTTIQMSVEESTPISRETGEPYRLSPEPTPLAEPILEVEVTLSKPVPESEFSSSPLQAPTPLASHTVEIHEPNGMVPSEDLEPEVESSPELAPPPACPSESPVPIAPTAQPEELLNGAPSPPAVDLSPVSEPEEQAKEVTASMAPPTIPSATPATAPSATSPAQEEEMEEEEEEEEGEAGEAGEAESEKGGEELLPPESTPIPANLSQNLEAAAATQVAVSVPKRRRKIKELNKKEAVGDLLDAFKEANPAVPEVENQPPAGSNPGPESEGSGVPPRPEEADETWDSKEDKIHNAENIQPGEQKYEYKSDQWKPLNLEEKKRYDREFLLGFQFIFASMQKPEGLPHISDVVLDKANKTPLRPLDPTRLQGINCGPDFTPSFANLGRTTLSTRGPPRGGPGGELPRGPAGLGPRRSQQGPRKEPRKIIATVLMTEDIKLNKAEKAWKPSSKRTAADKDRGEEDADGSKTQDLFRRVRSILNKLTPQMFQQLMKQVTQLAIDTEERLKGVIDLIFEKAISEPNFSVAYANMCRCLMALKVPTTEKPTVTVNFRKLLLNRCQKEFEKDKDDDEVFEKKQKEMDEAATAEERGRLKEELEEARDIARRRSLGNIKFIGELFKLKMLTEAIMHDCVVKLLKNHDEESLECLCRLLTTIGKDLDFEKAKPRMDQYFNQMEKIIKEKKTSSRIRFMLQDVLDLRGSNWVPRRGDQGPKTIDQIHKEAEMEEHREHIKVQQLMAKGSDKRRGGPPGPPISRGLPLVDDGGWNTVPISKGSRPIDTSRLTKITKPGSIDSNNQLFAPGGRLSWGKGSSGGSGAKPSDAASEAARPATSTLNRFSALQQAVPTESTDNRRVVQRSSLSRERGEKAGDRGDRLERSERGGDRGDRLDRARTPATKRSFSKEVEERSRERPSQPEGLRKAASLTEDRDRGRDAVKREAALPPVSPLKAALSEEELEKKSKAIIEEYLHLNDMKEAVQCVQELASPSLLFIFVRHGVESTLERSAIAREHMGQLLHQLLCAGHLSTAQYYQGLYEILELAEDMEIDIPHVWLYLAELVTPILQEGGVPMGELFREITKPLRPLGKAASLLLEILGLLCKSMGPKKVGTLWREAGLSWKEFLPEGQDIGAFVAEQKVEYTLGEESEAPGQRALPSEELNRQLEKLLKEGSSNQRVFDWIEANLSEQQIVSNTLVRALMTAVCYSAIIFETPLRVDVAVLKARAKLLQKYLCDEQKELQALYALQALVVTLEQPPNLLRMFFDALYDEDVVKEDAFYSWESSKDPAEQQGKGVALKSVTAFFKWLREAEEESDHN
# PERK inh – blocks human PERK kinase; CHO PERK-DD fusion, SEAP luminescence translation reporter; inhibition, % at 5.6 µM; 220,000 compounds, 0.17% hits;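 active means inhibition above the mean inhibition of all tested compounds plus 3 SD, set separately per screening campaign, cut at about 2.9% in these data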;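 further: PERK kinase domain activated by AP20187 dimerizer at 100 nM; 0% = DMSO with dimerizer and 100% = rapamycin at 8.4 µM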
# PABP polyA inh – blocks human PABP binding to poly(A) RNA; P11940; fluorescence polarization; inhibition, % at 35 µM; 290,000 compounds, 1% hits;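 further: calls also rest on retests at 20 µM and on dose response follow-up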
# eIF4H inh – inhibitors of RNA binding by human eIF4H; Q15056; eIF4H fluorescence polarization binding assay; inhibition, % at 35 µM; 290,000 compounds, 0.94% hits; AID 2012;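 further: calls also rest on retests at 20 µM and on dose response follow-up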
# MLLE-PAM2 inh – inhibitors of microRNA-mediated deadenylation, human PABP1 MLLE binding. 360,000 compounds, 0.36% hits. P11940. AID 588489. GST-MLLE / FITC-PAM2 fluorescence polarization. inhibition, % at 20 µM; in the data active means inhibition above about 35%, passing the limit was not always enough;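 further: plate controls were DMSO wells with GST-MLLE for no effect and wells lacking GST-MLLE protein for full effect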
# * marks the source's active call; other numbers are inactive results; ? = inconclusive; . = no result shown; + = active, no number; [ ] = another dose, or the depositor's remark. Unless noted, how the calls were made is not given here.
SMILES,eIF4E-4G inh,PERK inh,PABP polyA inh,eIF4H inh,MLLE-PAM2 inh
O=C(CCNc1ccc(Cc2ccncc2)cc1)c1ccc([N+](=O)[O-])cc1,-2.9,0.6,-6.9,-11.3,40.4*
CCOc1ccc2nc(S(=O)(=O)NC(=O)C3(C)CCN3C(=O)c3cc(C)n(C)n3)sc2c1 (stereo not drawn),.,.,.,.,5.0
CC(O)c1nc2ccccc2n1C(C)c1ccccc1 (stereo not drawn),.,.,-10.6,-8.0,-2.4
C[C@H](CO)N1C[C@H](C)[C@@H](CN(C)Cc2cccnc2)OCc2cnnn2CCCC1=O,.,.,.,.,-7.6
COc1cccc(CNC(=O)c2nnn(CC(=O)Nc3ccc4c(c3)OCO4)c2N)c1,2.3,0.9,-7.3,-3.6,-4.6
CN(NC(=O)c1ccco1)c1nc2ccccc2nc1C(F)(F)F,1.2,0.5,57.0*,+,2.0
COc1cc(/C=C/C(=O)OCC(=O)Nc2ccc([N+](=O)[O-])cc2)ccc1O,5.2,-0.4,5.1,2.9,-2.8
COc1ccc(CN(C)C(=O)c2ccc(NS(=O)(=O)c3ccc(C)c([N+](=O)[O-])c3)cc2)c(OC)c1OC,.,.,.,.,3.8
Cc1ccc(S(N)(=O)=O)cc1NC(=O)/C=C/c1cccs1,-3.1,0.5,-7.8,-9.6,2.0
Cc1ccc(C(=O)O)cc1NS(=O)(=O)c1ccc2c(c1)oc(=O)n2C,.,.,33.4*,77.2,-1.7
COc1ccc(NC(=O)c2cc(-c3ccco3)nc3ccccc23)cc1S(=O)(=O)N1CCOCC1,38.3*,1.1,49.6*,71.2,-23.1
COC/C=C/C1=CC2=CC(=O)C(C)(OC(=O)c3cnc4ccccc4n3)C(=O)C2=CN1CC1CC1 (stereo not drawn),.,.,.,.,8.8
O=C(Cc1ccc(Cl)cc1)NNC(=O)Nc1cccc2ccccc12,3.3,-0.8,0.6,-7.5,-2.3
CCCNC(=O)c1nnsc1S(=O)c1ccc(Cl)cc1 (stereo not drawn),-3.1,0.3,17.2,-9.6,37.5*
Cc1cc2c(c(=O)o1)C(c1ccc([N+](=O)[O-])o1)C(C#N)=C(N)O2 (stereo not drawn),0.8,-0.6,62.5*,93.0*,13.6
O=C(CN1CC(=O)Oc2ccccc21)OCC(=O)c1ccccc1,0.9,2.9*,0.8,14.8,13.9
CCC(=O)Nc1ccc(-c2nnc(SCC(=O)Nc3nccs3)n2C)cc1,-3.2,0.0,52.7*,11.8,-118.4
N#Cc1c(SCC(=O)Nc2ccc(C(F)(F)F)cc2)sc2c(O)cc(=O)[nH]c12,.,.,7.7,16.0,-12.0
Cc1ccc(OCCNC(=O)c2ccc(C)o2)cc1,.,.,.,.,20.6
COc1cccc(NC(=O)CN(C)C(=O)c2ccc(NC3CC3)c([N+](=O)[O-])c2)c1,.,.,.,.,-4.9
CCCCn1c(NC(=O)c2ccc(Br)o2)c(S(=O)(=O)c2ccccc2)c2nc3ccccc3nc21,16.7,-1.4,67.2*,55.7*,-0.9
COCCn1cc(-c2csc(N)n2)c2ccccc21,.,.,22.4,12.5,35.2
CCCCCCCCCCOC(=O)C[N+](C)(C)C/C=C(/C)Cl,-0.1,0.9,-3.5,-3.5,-2.4
Cc1sc2nc(SCC(=O)c3cc(C)n(CC4CCCO4)c3C)n(C(C)C)c(=O)c2c1C (stereo not drawn),-8.8,-0.4,81.2*,64.9*,-25.1
Cc1ccc(N/N=C2/CCCNC2=O)cc1,0.8,1.7,9.6,0.6,23.9
SMILES,eIF4E-4G inh,PERK inh,PABP polyA inh,eIF4H inh,MLLE-PAM2 inh
N#CC1=C(N)NC(=S)C(C(N)=O)C1c1ccc(Cl)cc1Cl (stereo not drawn),2.1,0.2,6.3,-2.7,29.2
CCCNS(=O)(=O)c1ccc(OCC(=O)OC)cc1,5.2,0.7,-0.8,-11.1,-12.5
COc1ccc(-c2nnc(-c3ccc(N(C)C)cc3)o2)cc1,0.3,-0.5,-6.8,-2.9,-6.1
COc1ccc(C2=Nc3cccc4cccc(c34)N2)cc1,-6.5,0.6,22.0,78.1*,-2.9
CC1CCC2(CC1)NC(=O)N(CC(=O)NCCc1ccccc1)C2=O (stereo not drawn),.,.,.,.,-0.5
CC(C)N(C)C1CCN(S(=O)(=O)c2ccc(-c3ccc(=O)[nH]n3)s2)CC1,.,.,-2.2,-5.6,-4.8
COc1ccc(NC(=O)COC(=O)c2c3c(nc4ccccc24)CCCC3)cc1,1.1,-0.6,-5.2,2.0,6.1
COC(=O)\C(C(C)=O)=C(/C=C/C=C/C=C/N(C)C)N(C)C,6.9,-0.4,65.6*,90.1*,2.7
COc1cc(CN(C(=O)c2ccco2)c2ccc(C)cc2)ccc1O,36.9*[fluorescence artefact?],-0.4,-9.4,17.7,2.9
Cc1ccc(C(=O)Nc2ccc(N3CCOCC3)nc2)cc1,-3.6,0.0,18.6,14.4,13.5
